Several values for one entry are separate records, joined by “and”; a condition that tells them apart may be missing. Identical values can stand only once. Among all 320,000 compounds or so, about 1,900 (0.59%) were called active. This is one part of a sample in which actives are shown more often than they occur. No stated cut-off is given here; in the data, active means inhibition mostly above about 10% (no sharp cut-off); inactive means mostly below about 6.7%.

Sequence of Protein LANA1 (Human herpesvirus 8 type P (isolate GK18)) (Q9QR71 whole entry, looked up): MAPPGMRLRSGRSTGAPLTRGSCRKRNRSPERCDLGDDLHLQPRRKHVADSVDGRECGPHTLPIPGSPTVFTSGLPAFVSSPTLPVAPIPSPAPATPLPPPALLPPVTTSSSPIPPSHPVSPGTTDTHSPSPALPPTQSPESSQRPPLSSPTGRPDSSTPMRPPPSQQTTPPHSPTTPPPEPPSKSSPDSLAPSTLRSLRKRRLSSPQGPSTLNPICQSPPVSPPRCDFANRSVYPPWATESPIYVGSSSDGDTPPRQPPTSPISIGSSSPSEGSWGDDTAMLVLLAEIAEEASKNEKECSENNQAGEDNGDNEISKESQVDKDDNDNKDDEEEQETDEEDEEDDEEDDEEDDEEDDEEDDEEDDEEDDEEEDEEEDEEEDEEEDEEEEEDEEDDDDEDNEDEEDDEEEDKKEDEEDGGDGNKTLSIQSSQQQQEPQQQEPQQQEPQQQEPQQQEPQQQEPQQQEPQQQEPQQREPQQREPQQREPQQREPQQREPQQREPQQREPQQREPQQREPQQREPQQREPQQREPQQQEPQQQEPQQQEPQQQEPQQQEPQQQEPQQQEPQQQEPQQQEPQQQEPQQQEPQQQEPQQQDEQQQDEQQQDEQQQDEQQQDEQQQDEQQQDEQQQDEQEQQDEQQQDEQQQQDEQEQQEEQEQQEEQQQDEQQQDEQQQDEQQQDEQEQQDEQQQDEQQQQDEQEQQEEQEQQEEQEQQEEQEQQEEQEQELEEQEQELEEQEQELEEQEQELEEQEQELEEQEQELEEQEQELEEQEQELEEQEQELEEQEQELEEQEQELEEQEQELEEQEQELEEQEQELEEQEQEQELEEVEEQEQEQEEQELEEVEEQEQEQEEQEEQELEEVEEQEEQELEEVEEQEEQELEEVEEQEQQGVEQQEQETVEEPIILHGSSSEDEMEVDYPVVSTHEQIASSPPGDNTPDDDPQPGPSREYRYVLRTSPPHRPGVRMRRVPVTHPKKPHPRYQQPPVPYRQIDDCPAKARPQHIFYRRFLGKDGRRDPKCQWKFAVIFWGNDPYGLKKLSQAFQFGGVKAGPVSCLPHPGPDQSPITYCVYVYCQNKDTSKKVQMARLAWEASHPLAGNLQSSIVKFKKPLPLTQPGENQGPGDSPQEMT

This experiment addresses Protein LANA1 (Human herpesvirus 8 type P (isolate GK18)) (UniProt Q9QR71). Description: blockers of LANA interaction with H2A/H2B – biochemical, FP readout, HTS, primary screen (AID 2629). Particulars: cell-free LANA-H2A/H2B peptide, fluorescence polarization, hits give high values, concentration not given here.
One may read the inhibition as the drop in the measured response relative to a control, in per cent. With `Brc1ccc(-c2n(-c3ccccn3)c3ccccc3[n+]2-c2ccccn2)cc1`, the inhibition is 5.04% (inactive).

With `CN1C(=O)c2cccc3c(N)ccc(c23)C1=O`, the inhibition was 25.3% (active).

In the case of `O=C(O)c1ccc2c3c(cccc13)C(=O)N(OS(=O)(=O)c1ccccc1)C2=O`, the inhibition was 1.71% (inactive).

Regarding `COc1cc(N/C=C2\CC(=O)NC(C)=C2C#N)cc(OC)c1OC`, the inhibition is 1.67% (inactive).

With `O=C(CCn1nnc2ccccc2c1=O)N[C@@H](Cc1c[nH]c2ccccc12)C(=O)O`, the inhibition is -3.09% (inactive).

In the case of `O=C(CP(=O)(c1ccccc1)c1ccccc1)N1CCOCC1`, the inhibition was 14.6% (active).

`COc1ccc(CNC(=O)C2CCC(CNc3c(N4CCOCC4)c(=O)c3=O)CC2)cc1` (stereo unspecified): the inhibition was -0.686% (inactive).

Consider `COc1cccc(N(C(=O)c2ccn[nH]2)C2(C(=O)Nc3c(C)cccc3C)CCCCC2)c1`, for which the inhibition was 83.6% (active).

With `CC(=O)NC12CC3CC(C1)CC(C(=O)N1CCN(C(=O)c4ccco4)CC1)(C3)C2`, the inhibition was -0.808% (inactive).

As for `CCc1nn(CCCC(=O)NC(C)c2ccccc2)c(=O)c2cc3occc3n12` (stereo unspecified), the inhibition was 1.99% (inactive).

For `O=C(NCCCN1CCCCC1)C1CC(=O)N(CCc2ccccc2)C1` (stereo unspecified), the inhibition was 15% (active).

Turning to `O=C(NCCOc1ccccc1F)Nc1ccc(Br)cc1`, the inhibition is 1.21% (inactive).

Regarding `CC(=O)c1ccc(S(=O)(=O)NC2CC(=O)N(c3ccc4c(c3)OCCO4)C2)cc1` (stereo unspecified), the inhibition was -5.02% (inactive).

Turning to `COc1ccc(CNc2nc3c(c(=O)[nH]c(=O)n3C)n2Cc2ccccc2)cc1`, the inhibition is 1.42% (inactive).

On to `COc1ccc(N2CCN(C(=O)CCNC(=O)c3ccc(Br)cc3)CC2)cc1`, for which the inhibition is -8.47% (inactive).

Consider `CC1Cc2cc(/C(O)=C3\C(=O)C(=O)N(CCN4CCOCC4)C3c3ccccc3F)ccc2O1` (stereo unspecified), for which the inhibition was -0.116% (inactive).

Consider `CCc1ccc(-c2nc(SCC(=O)NC3CCCC3)n[nH]2)cc1`, for which the inhibition is 1.39% (inactive).

`Cc1ccc(NC(=O)c2sc3nc(N)c(C#N)cc3c2N)cc1`: the inhibition is 14.6% (active).

`CN(CC(=O)NCCc1ccc(S(N)(=O)=O)cc1)CC(=O)Nc1ccc(Cl)cc1`: the inhibition was -9.65% (inactive).

Regarding `Cc1ccc(C2NC(C(=O)O)CS2)cc1` (stereo unspecified), the inhibition is 1.22% (inactive).

`O=C(O)Cc1csc(-c2cccc(Oc3ccccc3)c2)n1`: the inhibition was -3.8% (inactive) and 4.18% (inactive).

Take `Cc1nc(C)c2c(c1C(F)(F)F)-c1ccccc1C2(F)F`: the inhibition is 11.7% (active).

As for `O=C1C=C(c2ccnc3cc(Cl)ccc23)C[C@@H](c2ccc3c(c2)OCO3)C1`, the inhibition is 0.0706% (inactive).

As for `Oc1ccc(-c2onc3ccc(Cl)cc23)cc1`, the inhibition was 3.12% (inactive).

Take `COc1ccc(N2C(=O)c3cccc4cccc(c34)C2=O)nn1`: the inhibition is -111% (inactive).

Consider `CC1CCN(CCCn2c(SCC(=O)NC3CCCC3)nc3ccccc3c2=O)CC1`, for which the inhibition is 2.87% (inactive).

In the case of `Cc1ccc(S(=O)(=O)N(CC(O)CN2CCCCC2)c2cccc([N+](=O)[O-])c2)cc1` (stereo unspecified), the inhibition was 7.02% (inactive).

For `COC(=O)c1ccc(SCc2ccccc2)nc1`, the inhibition was 60.3% (active).

As for `CCCc1nc2c(C)cc(-c3nc4ccccc4n3C)cc2n1Cc1ccc(-c2ccccc2C(=O)O)cc1`, the inhibition is -5.17% (inactive).

With `Cc1ccccc1CN1C(=O)c2ccccc2Sc2ccc(C(=O)NCCCN3CCOCC3)cc21`, the inhibition was 19.6% (active).

As to `COc1ccc([N+](=O)[O-])cc1NC(=O)C(C)OC(=O)C1c2ccccc2Oc2ccccc21` (stereo unspecified), the inhibition was 4.81% (inactive).

As to `COc1ccccc1CNC(=O)C1CCCN(S(=O)(=O)c2cccc3cccnc23)C1` (stereo unspecified), the inhibition is 138% (active).

In the case of `CN(C)C(=O)Cn1c(=O)n(S(=O)(=O)c2ccccc2)c2ccccc21`, the inhibition was 14% (active).

`CCOc1c2ccc(C(=O)NCc3ccc(OC(F)(F)F)cc3)cc2nn1C`: the inhibition was -0.924% (inactive).

On to `Cc1ccc(NC(=O)C(C)Sc2nnc(C3CC3)n2C2CC2)cc1S(=O)(=O)N1CCOCC1` (stereo unspecified), for which the inhibition was -1.97% (inactive).

As to `COCCCNC(=O)C1CC(=O)N(CCc2ccccc2)C1` (stereo unspecified), the inhibition is 0.409% (inactive).

Take `CCCCN(C)CCCNC(=O)c1cc(-c2cccs2)nc2ccccc12`: the inhibition is -1.81% (inactive).

Regarding `CN(c1ccccc1)S(=O)(=O)c1ccc(Cl)c(C(=O)OCC(=O)NCc2ccco2)c1`, the inhibition is -3.84% (inactive).

Regarding `COCCCN1C(=O)C(=O)/C(=C(/O)c2ccc3c(c2)CC(C)O3)C1c1cccnc1` (stereo unspecified), the inhibition is -6.56% (inactive) and -12.2% (inactive).

Consider `COc1cc(NC(=O)c2ccccc2)c(OC)cc1NC(=O)Cc1ccccc1`, for which the inhibition was -1.39% (inactive).

For the compound `CN1CCN(S(=O)(=O)c2ccc(Nc3ccc(F)cc3)nc2)CC1`, the inhibition is 3.84% (inactive).

As for `COc1ccc(C(CCN(Cc2ccc(OC)c(OC)c2)C(=O)CCl)c2ccccc2)cc1` (stereo unspecified), the inhibition was -1.72% (inactive).

As for `Cc1nn(-c2cc(Cl)ccc2N)c(=O)c2ccccc12`, the inhibition is 0.97% (inactive).

Take `Cc1cc(C)cc(C(=O)NC(CC(N)=O)c2ccc(N3CCC(N4CCCCC4)CC3)c([N+](=O)[O-])c2)c1` (stereo unspecified): the inhibition is -1.95% (inactive).

With `COC(=O)C1=C(C)NC2=C(C(=O)c3ccccc32)C1c1ccc(-c2ccc(C(=O)O)cc2)o1` (stereo unspecified), the inhibition was 3.17% (inactive).

For the compound `CCN1C(=O)C(CC(=O)Nc2cc(C)ccc2C)SC1=Nc1ccc(S(N)(=O)=O)cc1` (stereo unspecified), the inhibition was -5.5% (inactive).

As for `CC(C)Cn1c(N)c(C(=O)COC(=O)CN2C(=O)C3CC=CCC3C2=O)c(=O)n(C)c1=O` (stereo unspecified), the inhibition is -0.106% (inactive).

On to `O=S(=O)(NC1CCCCC1N1CCC(O)CC1)c1ccc(Cl)cc1` (stereo unspecified), for which the inhibition was -2.17% (inactive).

`CCc1c(O)cc2n(c1=O)-c1ccccc1C2(C)C`: the inhibition was 5.7% (inactive).

With `Cc1noc(C)c1NC(=O)Nc1cccc2c1O[C@H](CN(C)S(=O)(=O)c1c(C)noc1C)[C@@H](C)CN([C@H](C)CO)C2=O`, the inhibition is -5.54% (inactive).

Consider `CSCCC(NS(=O)(=O)c1ccc(C)cc1)C(=O)NCCc1c[nH]c2ccccc12` (stereo unspecified), for which the inhibition is -5.03% (inactive).

For `O=C(O)Cc1ccc(NCc2ccccc2Cl)cc1`, the inhibition is 4.61% (inactive).

On to `CCCC(=O)OCC(=O)Nc1cc(Cl)ccc1[N+](=O)[O-]`, for which the inhibition is 3.99% (inactive).

In the case of `COc1cccc(N2CC(C(=O)Nc3c(C)cccc3C)CC2=O)c1` (stereo unspecified), the inhibition was -1.43% (inactive).

In the case of `COc1ccc(NC(=O)CN(C)C(=O)c2cc(C3CC3)nn2-c2ccccc2)cc1`, the inhibition was -290% (inactive).

As for `O=C(Nc1ccc(-c2cscn2)cc1)C1CCCN(Cc2ccc(CO)o2)C1` (stereo unspecified), the inhibition was 21.8% (active).

For `CCOC(=O)c1c(C)nc2c(c1C)c(=O)oc1ccccc12`, the inhibition is 1.54% (inactive).

In the case of `COc1ccc(OC)c(C(=O)c2coc3ccc(O)c(CN4CCOCC4)c23)c1`, the inhibition is -2.58% (inactive).

As for `COc1ccc(NC(=O)NNC(=O)COc2cc(C)c(Cl)c(C)c2)c(OC)c1`, the inhibition was -5.21% (inactive).

With `CC(=O)Nc1ccc(S(=O)(=O)Nc2ccc(N3CCCCC3)cc2)cc1`, the inhibition was 0.693% (inactive).

`O=C(CSc1nnc(-c2ccccc2O)o1)NC1CCCCC1`: the inhibition is 3.2% (inactive).

Consider `CCOC(=O)N1CCN(CC(=O)Nc2cc(C)nn2-c2nc3ccccc3s2)CC1`, for which the inhibition was 16.1% (active).

Take `CCN(CC)CCCNC(=S)N(CCO)Cc1cc2cc3c(cc2[nH]c1=O)OCO3`: the inhibition was -0.647% (inactive).

As to `COc1ccc(NC(=O)CC2C(=O)OCC3CCCCN32)cc1Cl` (stereo unspecified), the inhibition is 6.65% (inactive).

On to `Cc1ccc2cccc(OCCCOc3ccccc3CO)c2n1`, for which the inhibition was -1.05% (inactive).

As for `Cc1ccc(S(=O)(=O)NC[C@H]2O[C@@H](n3cnc4c(N)ncnc43)[C@H](O)[C@@H]2O)s1`, the inhibition was -71.8% (inactive).

`CCOc1ccc(CCNC(=O)COC(=O)c2c(OC)cccc2OC)cc1OCC`: the inhibition was 1.41% (inactive).

For `CC1(C)CCc2nc(SCc3ccccc3)c(C#N)cc2C1`, the inhibition was -3.11% (inactive).

With `CCN(C(=O)CSc1cccc[n+]1[O-])c1ccccc1`, the inhibition is -3% (inactive).

Take `COc1ccc(Cc2cc(-c3ccc(F)cc3)n[nH]c2=O)cc1`: the inhibition is -1.23% (inactive).

As to `CCN(CC)CCN(C(=O)c1cccc([N+](=O)[O-])c1)c1nc2ccc(OC)cc2s1`, the inhibition is 10.8% (active).

As to `CC(=O)c1cc(C#N)c(SCC(=O)C(C)(C)C)nc1C`, the inhibition was -1.09% (inactive).

On to `O=S(=O)(NC1CC1)c1ccc2c3c(cccc13)CC2`, for which the inhibition is -8.67% (inactive).

As for `COc1ccc(C2C=C(c3ccc(Br)cc3)Nc3nc(NS(C)(=O)=O)nn32)cc1` (stereo unspecified), the inhibition was 31.6% (active).

On to `C=CCSc1nc2c(c(=O)[nH]c(=O)n2C)n1Cc1ccccc1`, for which the inhibition is -0.531% (inactive).

For `COC(=O)c1ccc(CSc2nncn2C)cc1`, the inhibition is 5.16% (inactive).

`O=C(CSc1nc2ccccc2c(=O)n1-c1ccccc1F)N1CCOCC1`: the inhibition is -5.04% (inactive).

As for `CCN(CC)CCOc1ccc2c(c1)C(=NNC(=O)c1ccccn1)c1cc(OCCN(CC)CC)ccc1-2`, the inhibition was -1.56% (inactive).

Take `S=c1[nH]nc(Nc2ccccc2)s1`: the inhibition was 6.41% (inactive).

`COc1ccc(C(=O)NCCn2nc(C)cc2C)cc1OC1CCN(C(C)=O)CC1`: the inhibition is 0.74% (inactive).

For the compound `CC1(C)N=C(c2ccccn2)C(C)(C)N1O`, the inhibition is 3.45% (inactive).

Turning to `Cc1c(C(=O)NCCN(C)C)oc2ccc(S(=O)(=O)N3CCCC3)cc12`, the inhibition is 0.441% (inactive).

On to `O=C(CSc1nc2ccccc2c(=O)n1CCCO)NC1CC1`, for which the inhibition was 635% [above what the read-out allows, likely interference] (active).

As to `COc1cc(C(=O)OC(C)C(=O)NCC2CCCCC2)cc(NC(=O)c2ccco2)c1OC` (stereo unspecified), the inhibition is 1.94% (inactive).

Consider `C[C@H](CO)N1C[C@H](C)[C@@H](CN(C)S(=O)(=O)c2ccc(F)cc2)Oc2c(NC(=O)Nc3ccccc3)cccc2C1=O`, for which the inhibition is 14.5% (active).

On to `CCCCSc1[nH]c(=O)c(C(=O)OCC)cc1C#N`, for which the inhibition was 3.53% (inactive).

(Values after PubChem BioAssay AID2629 (Broad Institute, 2010).)
